# Among all 310,000 compounds or so, about 14,000 (4.5%) showed an effect of 50% or more. Effects have a minus sign here. What follows is part of a selection rich in strong results, with near analogues and random picks from the rest.
# Molecular target: human ether-à-go-go-related gene (hERG) potassium channel (human, UniProt Q12809)
# Experiment: primary screen, population patch clamp on CHO cells stably expressing hERG; higher = less effect of the substance
# 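Also: peak tail current of the secondary pulse compared with the same well before compound.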
# human ether-à-go-go-related gene (hERG) potassium channel, sequence (Q12809 whole entry, looked up): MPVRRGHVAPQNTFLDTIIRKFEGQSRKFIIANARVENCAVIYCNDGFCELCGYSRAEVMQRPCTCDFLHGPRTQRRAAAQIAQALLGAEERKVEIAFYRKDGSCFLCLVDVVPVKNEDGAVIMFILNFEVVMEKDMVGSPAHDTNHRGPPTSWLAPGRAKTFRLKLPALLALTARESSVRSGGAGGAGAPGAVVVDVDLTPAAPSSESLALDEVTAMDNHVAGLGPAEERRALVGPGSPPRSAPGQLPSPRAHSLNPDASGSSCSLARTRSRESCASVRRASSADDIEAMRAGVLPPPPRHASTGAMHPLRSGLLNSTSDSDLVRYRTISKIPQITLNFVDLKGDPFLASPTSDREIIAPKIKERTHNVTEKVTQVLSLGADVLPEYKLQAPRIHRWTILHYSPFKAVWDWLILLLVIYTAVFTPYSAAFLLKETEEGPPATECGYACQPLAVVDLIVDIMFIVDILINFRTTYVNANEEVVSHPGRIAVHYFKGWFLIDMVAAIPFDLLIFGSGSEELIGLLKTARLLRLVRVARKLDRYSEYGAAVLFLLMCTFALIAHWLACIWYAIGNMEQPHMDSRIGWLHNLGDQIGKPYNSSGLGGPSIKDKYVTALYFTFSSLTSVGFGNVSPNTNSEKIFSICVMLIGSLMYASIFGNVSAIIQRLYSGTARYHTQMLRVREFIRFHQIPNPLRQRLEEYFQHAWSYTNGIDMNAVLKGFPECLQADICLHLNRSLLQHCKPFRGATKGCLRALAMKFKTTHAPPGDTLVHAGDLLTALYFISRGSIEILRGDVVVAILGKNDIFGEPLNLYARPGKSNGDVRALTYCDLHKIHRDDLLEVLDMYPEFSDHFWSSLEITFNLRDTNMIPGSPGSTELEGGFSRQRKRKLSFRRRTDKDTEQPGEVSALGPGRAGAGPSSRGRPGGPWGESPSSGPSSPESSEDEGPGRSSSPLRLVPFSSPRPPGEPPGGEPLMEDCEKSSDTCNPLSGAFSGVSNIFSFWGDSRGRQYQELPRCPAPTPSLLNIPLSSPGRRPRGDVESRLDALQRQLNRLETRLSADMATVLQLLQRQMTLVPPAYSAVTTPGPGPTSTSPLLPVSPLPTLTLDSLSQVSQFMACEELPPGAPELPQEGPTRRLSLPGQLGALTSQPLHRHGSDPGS
row,SMILES,"hERG current change (%, negative = inhibition) at 10uM [%]"
1,COc1ccc(OC)c(NC(=O)CSc2nnc(CNC(=O)COc3ccc(Cl)cc3)o2)c1,-60.1
2,O=C(c1ccccc1)N1CCN(C(=O)c2ccccc2)C1c1ccccc1,4.53
3,O=C(O)Cc1ccc(NS(=O)(=O)c2ccccc2Cl)cc1,24.4
4,Cc1ccccc1C(OCCN(C)C)C1CCCCC1.O=C(O)C(=O)O (stereo not shown),-16.3
5,O=C(c1ccco1)N1CCN(CC(O)Cn2c3ccccc3c3ccccc32)CC1 (stereo not shown),-41.9
6,O=C(c1ccc(CN2CCc3ccccc3C2)cc1)N1CCN(c2ccc(F)cc2)CC1,-68.6
7,COc1ccccc1NC(=S)N1CCC(c2nc3cc(C)c(C)cc3[nH]2)CC1,-21
8,COc1ccc(CNS(=O)(=O)c2cc(-c3cc(C)no3)ccc2C(C)C)cc1,-14.9
9,Cc1ccc(-c2nc(N)c3c(-c4ccc(C)cc4)nn(C(C)(C)C)c3n2)cc1,-1.71
10,CC(C)(C)OC(=O)N1CCC(C(=O)NCC2CCCO2)CC1 (stereo not shown),16.5
11,Cc1ccc(NC(=O)C(C)SCc2nc3sc(C)c(C)c3c(=O)[nH]2)nc1 (stereo not shown),-10.7
12,Cn1nc(C(F)(F)F)c(-c2ccc(Br)cc2)c1NC(=O)Nc1ccc(F)cc1F,13
13,CCOC(=O)C1(Cc2cccc(OC)c2)CCN(Cc2ccc(OC)c(OC)c2)CC1,-68.8
14,CN1N=C(C(=O)N2CCCC(N3CCN(c4ccc(F)cc4)CC3)C2)CCC1=O (stereo not shown),2.78
15,CC(=O)Nc1nc(C)c(-c2nc3ccc([N+](=O)[O-])cc3[nH]2)s1,13.9
16,O=C(CN1C2=NCCCN2c2ccccc21)c1cccs1,-18.4
17,COc1cc(OC)cc(-c2cc3nc(C)c(CCC(=O)Nc4nc(C)cs4)c(C)n3n2)c1,10
18,S=C(Cc1ccc(Cl)cc1)N1CCOCC1,11.1
19,O=c1c2cc(NC(=S)N3CCCCC3)ccc2nc2n1CCCCC2,-55.7
20,FC(F)(F)c1ccc(-c2noc(CN3CCCN(C4CCCCC4)CC3)n2)cc1,-75.7
21,CC1=CC(C)(C)Nc2ccc(C)cc21,-58.1

row,SMILES,"hERG current change (%, negative = inhibition) at 10uM [%]"
1,CCN(CC)C(=O)Cn1cc(C(=O)C(=O)NCCCn2ccnc2)c2ccccc21,27.8
2,O=C(COc1ccccc1)Nc1nonc1NC(=O)COc1ccccc1,-12.8
3,O=C(CCn1nnc(-c2cccs2)n1)NC1CCCCC1,2.79
4,Cc1cnc(NC(=O)c2c(-c3ccccc3)noc2C)s1,-2.27
5,Cc1cc(OCC(=O)NCc2ccccn2)cc(C)c1Br,-69.4
6,O=C(COc1ccc(Br)cc1Br)NC(=O)NC1CCCC1,22.3
7,COc1ccc(OCC(=O)N2CCN(S(=O)(=O)c3ccc(Cl)s3)CC2)cc1,-0.573
8,O=C(c1ccc2oc(CCc3ccccc3)nc2c1)N1CCC(O)CC1,14.9
9,Cc1ccc(OCC(=O)N2N=C(c3ccc(Cl)cc3)CC2c2ccco2)c([N+](=O)[O-])n1 (stereo not shown),-63.3
10,CCCCOc1ccc(C(O)(CCC)CCN2CCOCC2)cc1 (stereo not shown),-51.2
11,COc1ccccc1S(=O)(=O)Cc1ccc(C(=O)NCc2ccco2)o1,-33.5
12,COc1cc(N/C(N)=N/c2nc(C)cc(C)n2)c(OC)cc1Cl,-56.7
13,Cc1onc(-c2ccccc2Cl)c1-c1nc(-c2ccncc2)no1,-10.9
14,Cc1ccc(Cn2nnnc2CN2CCC(NC(=O)c3ccccc3F)CC2)cc1,-27.2
15,CCOC(=O)N1CCN(c2nc(-c3ccc(Cl)cc3)cs2)CC1,-8.2
16,CN(C)CCCN(C(=O)c1ccc(S(=O)(=O)N2CCc3ccccc32)cc1)c1nc2ccc(F)cc2s1.Cl,-13.7
17,c1ccc(COc2ccc(OCCn3cncn3)cc2)cc1,4.65
18,COc1cc(NC(=O)CSc2nc(=O)n(CCCN3CCOCC3)c3c2CCC3)cc(OC)c1,-34.9
19,O=C(c1cc(-c2cccnc2)nc2ccc(Cl)cc12)N1CCN(S(=O)(=O)c2cccs2)CC1,-4.28
20,CCn1c(Cc2ccccc2)nnc1SCC(=O)OC(C)C,0.117
21,COc1ccc(OC)c2[nH]c(=O)c(CCNC(=O)C(=O)c3c(C)[nH]c4ccccc34)cc12,-1.04

row,SMILES,"hERG current change (%, negative = inhibition) at 10uM [%]"
1,c1coc(CNc2ncnc3c2oc2ccccc23)c1,-22.1
2,COc1cc(C(=O)NCC2(N(C)C)CCCCC2)ccc1OCc1ccccc1,-59.7
3,Cc1ccc(NC(=O)CCNS(=O)(=O)c2ccc3[nH]c(=O)oc3c2)cc1C,9.43
4,O=C(/C=C/c1cccs1)NC(=S)Nc1ccc(C(=O)O)cc1,6.78
5,CSc1nnc(C)c(=O)n1COC(=O)COc1ccc2ccccc2c1,-7.33
6,Cc1ccc(CS(=O)Cc2ccc(C(=O)N3CCOCC3)o2)cc1 (stereo not shown),-33.3
7,COc1ccc(N2C(=O)C3CCCN3C2c2cccc(C)c2)cc1Cl (stereo not shown),-31.3
8,O=C(NCCC1=CCCCC1)c1ccc(-n2cncn2)c([N+](=O)[O-])c1,-22.5
9,CC(=O)Oc1ccc(C(=O)Nc2cccc(-c3nnc(-c4ccco4)o3)c2)cc1,0.775
10,CCOC(=O)c1cc(-c2cccs2)nc2c1c(C)nn2-c1ccccn1,17.2
11,COc1ccccc1N1C(=O)NC(=O)C(CCc2ccncc2)(CCc2ccncc2)C1=O,-46.6
12,O=C(C[n+]1cc(-c2ccccc2)n2c1CCCCC2)c1ccc(Br)cc1.[Br-],-52.7
13,Cc1ccc(C(=O)Nc2ccccc2N2CCOCC2)cc1S(=O)(=O)N1CCOCC1,-55.3
14,Cc1cc(Nc2c(C)n(C)n(-c3ccccc3)c2=O)c2ccccc2n1,-20.3
15,O=C(O)CCCC(=O)NCc1ccccn1,11.1
16,COc1ccc(NC(C)(C)c2nnnn2-c2c(C)cccc2C)cc1,-4.2
17,Cc1cc(N2C(=O)c3ccccc3C2=O)n(C)n1,9.7
18,Cc1cccc2cc3c(NC(=O)CC(C)C)nn(C)c3nc12,10.2
19,O=C(c1ccccc1[N+](=O)[O-])N1CCC(Cc2ccccc2)CC1,-19

# Reference: publication PMC4336329 (PLoS ONE, 2015)
